# Experimental data reported in PubChem BioAssay AID2116 (The Scripps Research Institute Molecular Screening Center, 2009).
# A number with no mark means an inactive call. Active and inactive are the calls of the source. No rule for the calls is given here.
# Target: Mucolipin-2 (Homo sapiens) (UniProt Q8IZK6)
# Test: activators of mucolipin-3 and mucolipin-2 – cell-based, patch clamp, Fura-2 profiling panel (AID 2116)
# Details: HEK293 cells, TRPML2 Fura-2 Imaging; at 10 µM; active compounds read high
row,Structure (SMILES),activation
1,O=S(=O)(Nc1ccccc1N1CCCCC1)c1ccc(Cl)s1,< 1%
2,Cc1ccc(N2CCN(S(=O)(=O)N3CCCCC3)CC2)c(C)c1,23.5% (active)
3,O=S(=O)(NC1CCCCC1N1CCOCC1)c1ccc(Cl)cc1 (stereo not given),54.5% (active)
4,Cc1ccc(S(=O)(=O)Nc2ccccc2-c2ccccc2)cc1,< 1%
5,O=S(=O)(Nc1ccccc1N1CCOCC1)c1ccc(Cl)s1,7.14%
